Results on 40 compounds are retold here after PubChem BioAssay (NCATS).

SMILES strings stand for the structures. Results filed as inconclusive are left out. Active and inactive are the calls of the source. Calls come from the whole dose curve; as a rule, active = well fitted cell-killing curve with a large enough effect; inconclusive = small, poorly fitted or top-dose-only effect, or effect the other way; inactive = no such curve, though single readings can be large or run the other way.
Potency is the fitted concentration of half-maximal effect.

The experiment can be described thus: Quantitative High-Throughput drug screen in 47 multiple myeloma cell lines against the NCATS MIPE library collection: SKMM1_PLB cell viability assay (AID 1919863). For viability: series mostly up to about 46 µM. Note: nearly all actives have a fitted effect of over 35% in size. The note with it: SKMM1 myeloma viability, CellTiter-Glo ATP, 48 h; viability: active compounds read low. An excerpt:
PI: Beverly A. Mock Ph.D.
Laboratory of Cancer Biology and Genetics,
Center for Cancer Research, National Cancer Institute,
National Institute of Health, Bethesda, Maryland
Drug resistance and disease progression are common in multiple myeloma (MM) patients, underscoring the need for new therapeutic combinations. […] We hypothesized that effective combinations would reduce MYC expression and enhance p16 activity. […] These preclinical data identify potentially useful drug combinations for evaluation in drug-resistant MM and reveal potential mechanisms of combined drug sensitivity.
Described herein is the primary MIPE qHTS used to cherrypick compounds. Validated compounds were then further tested for potential synergistic activiy.
[1] Peat TJ, Gaikwad SM, Dubois W, Gyabaah-Kessie N, Zhang S, Gorjifard S, Phyo Z, Andres M, Hughitt VK, Simpson RM, Miller MA, Girvin AT, Taylor A, Williams D, D'Antonio N, Zhang Y, Rajagopalan A, Flietner E, Wilson K, Zhang X, Shinn P, Klumpp-Thomas C, McKnight C, Itkin Z, Chen L, Kazandijian D, Zhang J, Michalowski AM, Simmons JK, Keats J, Thomas CJ, Mock BA. Drug combinations identified by high-throughput screening promote cell cycle transition and upregulate Smad pathways in myeloma. Cancer Lett. 2023 Aug 1;568:216284. doi: 10.1016/j.canlet.2023.216284. Epub 2023 Jun 24. PMID: 37356470; PMCID: PMC10408729.
SEQUENCE No. (e.g., 1, 2, 3, etc.); […] (e.g., Cells, Incubation, Reagent, etc.); VALUE and DESCRIPTION.
1; Cells; 5 uL; white, solid bottom 1536-well Greiner assay plate.
2; Compounds; 23 nL; Kalypsis pin tool (Wako USA) equipped with a 1536-well pin head to transfer to the assay plates.
3; Incubation; 48 hours; 37C incubation.
4; Reagent;5uL; CellTiter Glo (Promega).
5; Detector; 425V; Luminescence; Viewlux PerkinElmer.
NOTES (numbers refer to Sequence numbers above)
1. The cell-based screening methods employed in this study were like those previously published. Briefly, the corresponding myeloma cell lines were screened in 1,536-well plates with 500 cells, 5-uL per well for inhibition of cell viability (assessed by measuring ATP levels with CellTiterGlo).
2. NCATS MIPE 4.0 library of approved and investigational drugs were added using the Kalypsis pin tool. Wells treated with DMSO only for 100% viability and media only for 0% viability were used as controls.
3. The assay plates were covered and incubated for 48 hours in a 37C, 5% CO2 incubator with controlled humidity.
4. After 48 hours, CellTilter-GloTM luminescent substrate mix (Promega) reagent was added to the assay plate and plates we incubated for 5 min at room temperature.
5. Signal was measured as median relative luminescence units on a ViewLux (PerkinElmer) multiplate reader.
[1] Heske CM, Davis MI, Baumgart JT, Wilson K, Gormally MV, Chen L, Zhang X, Ceribelli M, Duveau DY, Guha R, Ferrer M, Arnaldez FI, Ji J, Tran HL, Zhang Y, Mendoza A, Helman LJ, Thomas CJ. Matrix Screen Identifies Synergistic Combination of PARP Inhibitors and Nicotinamide Phosphoribosyltransferase (NAMPT) Inhibitors in Ewing Sarcoma. Clin Cancer Res. 2017 Dec 1;23(23):7301-7311. doi: 10.1158/1078-0432.CCR-17-1121. Epub 2017 Sep 12. PMID: 28899971; PMCID: PMC6636827.
Background: Cellular ATP, detected with luciferase, serves as a proxy for viable cell number.
In the case of `CC#C[C@]1(O)CC[C@H]2[C@@H]3CCC4=CC(=O)CCC4=C3[C@@H](c3ccc(N(C)C)cc3)C[C@@]21C`, the Potency was 4.18 µM (active).

In general, viability refers to a read-out of living cells in per cent, often relative to untreated cells. With `CCOC(=O)C(C)(C)Oc1ccc(Cl)cc1`, the viability is 104% (inactive).

Regarding `CC1COc2c(N3CCN(C)CC3)c(F)cc3c(=O)c(C(=O)O)cn1c23` (stereo not given), the viability is 135% (inactive).

For `CS(=O)(=O)CCNCc1ccc(-c2ccc3ncnc(Nc4ccc(OCc5cccc(F)c5)c(Cl)c4)c3c2)o1`, the Potency was 23.5 µM (active).

On to `CC[C@@]1(O)C(=O)OCc2c1cc1n(c2=O)Cc2cc3c(CN(C)C)c(O)ccc3nc2-1`, for which the Potency was 3.32 µM (active).

Turning to `NCCS(=O)(=O)O`, the viability was 109% (inactive).

As for `NC(=O)NO`, the Potency was 10.5 µM (active).

For `Cc1cn([C@H]2C=C[C@@H](CO)O2)c(=O)[nH]c1=O`, the viability is 87.6% (inactive).

As to `CN(C)C(=O)C(CCN1CCC(O)(c2ccc(Cl)cc2)CC1)(c1ccccc1)c1ccccc1`, the Potency is 23.5 µM (active).

As to `CC(C)NCC(O)c1ccc(O)c(O)c1` (stereo not given), the Potency was 16.6 µM (active).

For the compound `CC(CCc1ccc(O)cc1)NCCc1ccc(O)c(O)c1` (stereo not given), the Potency was 18.7 µM (active).

For `CN(CCOc1ccc(NS(C)(=O)=O)cc1)CCc1ccc(NS(C)(=O)=O)cc1`, the viability is 109% (inactive).

Turning to `N[C@@H](Cc1c[nH]c2ccc(O)cc12)C(=O)O`, the viability was 109% (inactive).

With `Cn1cnc2c1c(=O)[nH]c(=O)n2C`, the Potency was 20.9 µM (active).

On to `O=C(CCCN1CCC(O)(c2ccc(Cl)cc2)CC1)c1ccc(F)cc1`, for which the viability is 92.3% (inactive).

On to `CC12CC3CC(C)(C1)CC(N)(C3)C2`, for which the viability is 125% (inactive).

In the case of `NC(CO)C(=O)NNCc1ccc(O)c(O)c1O` (stereo not given), the Potency was 11.8 µM (active).

In the case of `Nc1ccn([C@H]2CC[C@@H](CO)O2)c(=O)n1`, the viability is 109% (inactive).

In the case of `O=C1c2c(O)ccc(O)c2C(=O)c2c(NCCNCCO)ccc(NCCNCCO)c21`, the Potency is 2.96 µM (active).

As for `CC(COc1ccccc1)N(CCCl)Cc1ccccc1` (stereo not given), the viability was 112% (inactive).

Regarding `CN(Cc1cnc2nc(N)nc(N)c2n1)c1ccc(C(=O)N[C@@H](CCC(=O)O)C(=O)O)cc1`, the Potency was 5.9 µM (active).

As to `COC(=O)Nc1nc2ccc(C(=O)c3cccs3)cc2[nH]1`, the Potency was 0.0017 µM (active).

`CN(C)CCCN1c2ccccc2CCc2ccc(Cl)cc21`: the Potency was 14.8 µM (active).

Regarding `CN(C)CCOC(c1ccccc1)c1ccccc1`, the viability was 119% (inactive).

`COc1ccccc1N1CCN(CC(O)COc2cccc3ccccc23)CC1` (stereo not given): the viability is 119% (inactive).

For the compound `CCCCc1oc2ccccc2c1C(=O)c1cc(I)c(OCCN(CC)CC)c(I)c1`, the Potency is 20.9 µM (active).

On to `O=c1[nH]cc(F)c(=O)[nH]1`, for which the Potency is 13.2 µM (active).

For the compound `CN1C(C(=O)Nc2ccccn2)=C(O)c2ccccc2S1(=O)=O`, the viability is 103% (inactive).

As for `CN1CCN(C2=Nc3cc(Cl)ccc3Nc3ccccc32)CC1`, the viability was 114% (inactive).

With `Cc1ccccc1N1C(=O)c2cc(S(N)(=O)=O)c(Cl)cc2NC1C` (stereo not given), the viability was 117% (inactive).

Take `O=C(c1ccc(OCCN2CCCCC2)cc1)c1c(-c2ccc(O)cc2)sc2cc(O)ccc12`: the Potency was 26.4 µM (active).

With `COc1cc2nc(N3CCN(C(=O)c4ccco4)CC3)nc(N)c2cc1OC`, the Potency is 23.5 µM (active).

For `CC(C(=O)O)c1cccc(C(=O)c2ccccc2)c1` (stereo not given), the viability is 106% (inactive).

Regarding `O=C1N(c2ccccc2)c2ccccc2C1(Cc1ccncc1)Cc1ccncc1`, the viability is 122% (inactive).

Turning to `CCOC(=O)Nc1ccc(NCc2ccc(F)cc2)nc1N`, the viability is 134% (inactive).

As to `Cc1cn([C@H]2C[C@H](N=[N+]=[N-])[C@@H](CO)O2)c(=O)[nH]c1=O`, the viability is 139% (inactive).

Regarding `CNCCCC12CCC(c3ccccc31)c1ccccc12`, the Potency is 18.7 µM (active).

Take `COc1ccc2c(c1)c(CC(=O)O)c(C)n2C(=O)c1ccc(Cl)cc1`: the viability is 128% (inactive).

As for `Clc1ccc(C(c2ccccc2Cl)C(Cl)Cl)cc1` (stereo not given), the Potency was 20.9 µM (active).

`NS(=O)(=O)c1cc2c(cc1Cl)NCNS2(=O)=O`: the viability was 114% (inactive).
